{"source": "PubChem BioAssay AID504441", "about": "(Broad Institute, 2011)", "note": "The campaign covered roughly 310,000 compounds. About 1,300 (0.42%) were called active. The sample holds actives, similar compounds and a random draw of the others, so the mix is not that of the screen. Values without a mark were called inactive. No stated cut-off is given here; in the data, active means inhibition above about 50%; inactive means the rest."}
{"biological_target": "Dual specificity tyrosine-phosphorylation-regulated kinase 1A (Rattus norvegicus) (UniProt Q63470)", "experiment": "inhibition of Dyrk1A kinase activity – biochemical, single point, plate reader, primary screen (AID 504441);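 further: plate controls were vehicle with enzyme for no effect and no enzyme for full effect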", "details": "ADP-Glo luminescence, NFATc1 peptide, at 12.5 µM, hits give high values"}
{"smiles": "Cc1ccccc1Nc1nc(-c2cccnc2)cs1", "inhibition": "9.73%"}
{"smiles": "Cc1cc(NC(=O)C(C)SCC(=O)Nc2cccc(S(=O)(=O)N3CCCCCC3)c2)no1", "note": "(stereo unspecified)", "inhibition": "-1.84%"}
{"smiles": "CC(C)Sc1nc(N)nc2c1ncn2C1OC(CO)C(O)C1O", "note": "(stereo unspecified)", "inhibition": "-4.63%"}
{"smiles": "O=C(Nc1cccc(Br)c1)C1CC(=O)N(C2CCCC2)C1", "note": "(stereo unspecified)", "inhibition": "-2.1%"}
{"smiles": "CCc1ccc(C(=O)C(C)OC(=O)CN2C(=O)NC3(CCCC3)C2=O)cc1", "note": "(stereo unspecified)", "inhibition": "0.139%"}
{"smiles": "COc1ccc(C(=O)N(C)Cc2ccc(OC)c(OC)c2OC)cc1S(=O)(=O)N1CCOCC1", "inhibition": "-3.97%"}
{"smiles": "O=C(OCC1OC(Oc2ccc(O)cc2)C(O)C(O)C1O)c1ccccc1", "note": "(stereo unspecified)", "inhibition": "13.6%"}
{"smiles": "O=C(O)C(CCc1ccccn1)c1ccccc1", "note": "(stereo unspecified)", "inhibition": "3.61%"}
{"smiles": "Cc1nn(-c2ncccn2)c2c1C(=O)CC(C)(C)C2Br", "note": "(stereo unspecified)", "inhibition": "6.11%"}
{"smiles": "O=C1/C(=C\\c2ccc(O)cc2)CCC1CNc1ccc(Cl)cc1", "note": "(stereo unspecified)", "inhibition": "2.38%"}
{"smiles": "O=C1OCC2=C1C(c1ccc(Cl)cc1)c1cc3c(cc1O2)OCO3", "note": "(stereo unspecified)", "inhibition": "-1.45%"}
{"smiles": "O=C(CC(O)(C(F)(F)F)C(F)(F)F)Nc1ccc(Cl)c(Cl)c1", "inhibition": "53.9% (active)"}
{"smiles": "COc1cc(C2c3cc4c(cc3C(O)C3COC(=O)C23)OCO4)cc(OC)c1OC", "note": "(stereo unspecified)", "inhibition": "0.167%"}
{"smiles": "C=C(C)Cn1c(N2CCCC2)nc2c1c(=O)[nH]c(=O)n2C", "inhibition": "-3.28%"}
{"smiles": "O=C(Nc1ccc(S(=O)(=O)N2CCOCC2)cc1)C1CCN(S(=O)(=O)c2ccc(Cl)cc2)CC1", "inhibition": "7.12%"}
{"smiles": "Cc1noc(NS(=O)(=O)c2ccc(NC(=O)c3oc4ccc(F)cc4c3C)cc2)c1C", "inhibition": "60% (active)"}
{"smiles": "Cc1nc(Nc2ccccc2C)c2cnn(C)c2n1", "inhibition": "-5.25%"}
{"smiles": "NN=C(NN=Cc1ccccc1)c1ccccc1", "inhibition": "-4.79%"}
{"smiles": "CCN1C(=NCCc2cccnc2)N[C@@H](c2ccccc2)[C@H](C(=O)OC)[C@H]1C", "inhibition": "-12.5%"}
{"smiles": "C=C(C)Cn1c(N2CCN(CC)CC2)nc2c1c(=O)[nH]c(=O)n2C", "inhibition": "55.9% (active)"}
{"smiles": "O=C(Nc1ccc2ccccc2c1[N+](=O)[O-])c1ccccc1", "inhibition": "3.22%"}
{"smiles": "CCc1nnc(NC(=O)c2cc(S(=O)(=O)N3CCN(CC)CC3)ccc2Cl)s1", "inhibition": "7.13%"}
{"smiles": "Cc1cccc(NC(=S)N2CCC(C(=O)c3ccc(F)cc3)CC2)c1", "inhibition": "10.4%"}
{"smiles": "CCN1C[C@@H]2[C@@H]3C(=O)N(Cc4ccccc4)C(=O)[C@@H]3[C@](C)(C1=O)N2C(=O)c1ccc(C(C)(C)C)cc1", "inhibition": "-5.8%"}
{"smiles": "COc1c(O)cc2oc(-c3ccc(O)c(O)c3)cc(=O)c2c1O", "inhibition": "50.5% (active)"}
{"smiles": "CN1C(=O)/C(=C\\c2ccc(-c3ccccc3)o2)SC1=S", "inhibition": "-4.31%"}
{"smiles": "CC(C)Cn1cnc2c(SCc3ccc(Cl)cc3)nc(N)nc21", "inhibition": "7.52%"}
{"smiles": "O=C(O)c1cc(Cl)c(Cl)cc1C(=O)Nc1cccc2ncccc12", "inhibition": "31.9%"}
{"smiles": "CCCN(C(=O)COC(=O)CNS(=O)(=O)c1ccc(NC(C)=O)cc1)C1CCS(=O)(=O)C1", "note": "(stereo unspecified)", "inhibition": "7.58%"}
{"smiles": "c1ccc(C(=NNc2nc3ccccc3s2)c2ccccn2)cc1", "inhibition": "12.7%"}
{"smiles": "O=C1NCC(c2ccccc2)(c2ccccc2)C(=O)N1", "inhibition": "-4.54%"}
{"smiles": "O=C(O)C(c1cccs1)C1(O)CCCCC1", "note": "(stereo unspecified)", "inhibition": "2.77%"}
{"smiles": "O=C(NNC(=O)c1ccccc1O)c1ccccc1O", "inhibition": "-1.63%"}
{"smiles": "COc1cccc2cc(-c3cc(=O)oc4cc(C)c(O)cc34)oc12", "inhibition": "-4.38%"}
{"smiles": "Oc1ccc(-c2csc(Nc3cccnc3)n2)cc1", "inhibition": "53.9% (active)"}
{"smiles": "O=C(NC1=CC(=O)c2ccccc2C1=O)c1ccccc1", "inhibition": "-0.529%"}
{"smiles": "CC(=O)C1C(c2cccc(Oc3ccccc3)c2)NC(=O)NC1(O)C(F)(F)F", "note": "(stereo unspecified)", "inhibition": "-5.37%"}
{"smiles": "Nc1nc(NCCCN2CCOCC2)nc(Nc2ccccc2)c1[N+](=O)[O-]", "inhibition": "67.2% (active)"}
{"smiles": "CN1c2ccc(C=O)c3c(C=O)ccc(c23)N(C)C1(C)C", "inhibition": "91.2% (active)"}
{"smiles": "Cc1noc(C)c1-c1ccc2ncnc(NC(C)c3ccco3)c2c1", "note": "(stereo unspecified)", "inhibition": "58% (active)"}
{"smiles": "O=C1c2ccccc2C(=O)C1C(=O)C1CC1", "inhibition": "-4.93%"}
{"smiles": "CC(C)OC(=O)c1ccc(NCc2cc(O)ccc2O)cc1Cl", "inhibition": "0.287%"}
{"smiles": "CCOc1cccc(/C=N/N2C(=O)CSC2=S)c1O", "inhibition": "6.88%"}
{"smiles": "COc1cccc(NC(=S)N(CCc2c(C)[nH]c3ccccc23)Cc2ccco2)c1", "inhibition": "7.39%"}
{"smiles": "O=C(O)c1ccc(NN=CC2=C(N3CCOCC3)/C(=C/c3ccccc3)CC2)cc1", "inhibition": "17.6%"}
{"smiles": "CC(=O)Nc1cccc(-c2cnc3ccccc3n2)c1", "inhibition": "50.4% (active)"}
{"smiles": "Cc1ccc(-n2c(C)cc(/C=N/Nc3ccc([N+](=O)[O-])cn3)c2C)c(C)c1", "inhibition": "-4.85%"}
{"smiles": "CN(c1ccc(O)cc1)c1nc(-c2cccnc2)cs1", "inhibition": "3.73%"}
{"smiles": "C#CCOCCOCCOCCNc1nc(N2CCN(C(=O)Cn3cc(CCO)nn3)CC2)nc(N2CCN(C(=O)Cn3cc(CCCN=C(N)N)nn3)CC2)n1", "inhibition": "4.84%"}
{"smiles": "Cc1cc(OCCCC(=O)Nc2cc(S(=O)(=O)N3CCOCC3)ccc2N2CCOCC2)ccc1Cl", "inhibition": "1.11%"}
{"smiles": "Nc1nonc1-n1nnc(C(=O)N/N=C/c2ccccc2O)c1CN1CCCC1", "inhibition": "14.8%"}
{"smiles": "O=C(OC12CC3CC(CC(C3)C1)C2)c1ccc(NCc2cc(O)ccc2O)cc1", "inhibition": "1.7%"}
{"smiles": "O=C(c1cccc(S(=O)(=O)N2CCCCCC2)c1)N1CCN(Cc2ccccc2)CC1", "inhibition": "-0.662%"}
{"smiles": "CC1CCCN(C(=O)Cn2c(=O)oc3cc(S(=O)(=O)N4CCCCC4C)ccc32)C1", "note": "(stereo unspecified)", "inhibition": "0.0944%"}
{"smiles": "N#Cc1cccc(CN2CCC(=O)N(CCO)CC2)c1", "inhibition": "12.9%"}
{"smiles": "CCOC(=O)C1C(c2ccc(O)cc2)NC(=O)NC1(O)C(F)(F)F", "note": "(stereo unspecified)", "inhibition": "2.32%"}
